Assay outcomes as filed in PubChem BioAssay.
Most compounds without a hit are left out; they make up all but 6.1% or so of the library.
D1 PAM: Potentiators of Human D1 Dopamine Receptor: qHTS; D(1A) dopamine receptor (Homo sapiens), P21728; HEK293 TREx D1 cells, calcium flux, dopamine EC20 potentiation; potentiation, % at 10 µM; 360,000 compounds, 0.036% hits; AID 504651, 2011; in the data active = potentiation above about 30%
Target sequence (P21728 whole entry, looked up): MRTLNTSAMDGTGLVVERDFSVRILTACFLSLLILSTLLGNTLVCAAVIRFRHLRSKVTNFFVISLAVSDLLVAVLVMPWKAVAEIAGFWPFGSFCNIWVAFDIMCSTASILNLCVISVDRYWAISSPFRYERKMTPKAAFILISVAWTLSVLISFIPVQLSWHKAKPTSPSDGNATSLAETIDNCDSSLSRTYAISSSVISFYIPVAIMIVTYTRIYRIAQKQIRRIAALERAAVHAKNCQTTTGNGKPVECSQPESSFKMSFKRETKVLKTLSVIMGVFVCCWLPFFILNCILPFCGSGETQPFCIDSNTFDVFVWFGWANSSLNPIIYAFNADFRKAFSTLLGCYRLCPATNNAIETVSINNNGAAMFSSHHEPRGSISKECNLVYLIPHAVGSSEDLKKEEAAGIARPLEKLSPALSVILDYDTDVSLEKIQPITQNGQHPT
D3 antag: qHTS of D3 Dopamine Receptor Antagonist: qHTS. D(3) dopamine receptor (Homo sapiens), P35462. D3R cells, DiscoveRx beta-arrestin luminescence, antagonist mode; stronger effect = lower value. max response, negative = inhibition, %. 360,000 compounds, 2.5% hits; in the data active = max response below about -50%; inconclusive = no clear call, values can overlap the other calls
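Cells plated overnight at 1500 cells/well, then exposed to library compounds with dopamine controls for 90 minutes at 37 degrees C. DiscoveRx reagent added for 30–60 minutes at room temperature; luminescence read, quantitative HTS format.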
D1 ag: Allosteric Agonists of the Human D1 Dopamine Receptor: qHTS; 360,000 compounds, 1% hits; HEK293 T-REx D1 cells, calcium flux, agonist mode; activation, % at 2 µM; D(1A) dopamine receptor (Homo sapiens), P21728; in the data active = activation above about 30%
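Inducible HEK293 T-REx D1 cells, force-coupled to calcium signalling, were plated at 4000 cells/well with tetracycline and held overnight at 30 C. After no-wash calcium dye loading, compound-evoked calcium rise over 180 s flagged agonists.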
D1 antag: Antagonist of Human D 1 Dopamine Receptor: qHTS; D(1A) dopamine receptor (Homo sapiens), P21728; HEK293 TREx D1 cells, calcium flux, dopamine EC80; stronger effect = lower value; 360,000 compounds, 3.2% hits; activity change, negative = inhibition, % at 10 µM; AID 504652, 2011; in the data active = activity change below about -30%
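Allosteric or orthosteric antagonism assessed as attenuation of the calcium response to EC80 dopamine, added 180 s after compound, in induced HEK293 Trex D1 cells loaded with no-wash calcium dye.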
DRD3 agonist: qHTS of D3 Dopamine Receptor Agonist: qHTS; 410,000 compounds, 0.58% hits; D(3) dopamine receptor (Homo sapiens), P35462; D3R DiscoveRx beta-arrestin cells, luminescence, 90 min; max activation, %; in the data active = max activation above about 30%
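Agonist mode: compounds and dopamine controls were applied to plated cells for 90 min at 37 degrees C after an overnight attachment at 1500 cells/well. Luminescent read-out followed 30 - 60 minutes at room temperature with DiscoveRx detection reagent.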
Numbers stand for hits; . = inactive; ? = inconclusive; / = not tested or not shown.

SMILES	D1 PAM	D3 antag	D1 ag	D1 antag	DRD3 agonist
COc1ccc(NC(=O)c2cc(S(=O)(=O)N3CCOCC3)cn2C)cc1Cl	.	.	.	.	.
CN(C)S(=O)(=O)c1cccc(NC(=O)COC(=O)c2ccc3ccccc3n2)c1	/	.	/	/	.
Cc1cc(=O)n2nc(N3CCC(C(=O)Nc4c(C)cccc4C)CC3)sc2n1	.	/	.	.	.
Cc1ccc(-c2cc3nccc(-c4cc([N+](=O)[O-])ccc4O)n3n2)cc1	.	/	.	.	.
Cc1c(C(=O)NCc2ccc(Cl)cc2)sc2nc3n(c(=O)c12)CCCC3	.	/	.	.	.
COc1ccc(CNC(=O)Cn2c(=O)nc(-c3ccccc3F)c3cc(Cl)ccc32)cc1OC	.	/	.	.	.
CCCOc1ccc(/C=C/C(=O)Nc2ccc([N+](=O)[O-])cc2)cc1	.	.	.	-43	.
COc1ccc(S(=O)(=O)N2Cc3ccccc3CC2C(=O)Nc2cc(Cl)ccc2Cl)cc1 (stereo unspecified)	.	/	.	.	.
CCC1CN(C(=O)Nc2ccc(Br)cc2F)c2ccccc2S1 (stereo unspecified)	.	/	.	.	.
CN(C)CC/C=C1\c2ccc(F)cc2Sc2cc(F)c(Cl)cc21	/	-101	/	/	.
COc1cc(NC(=O)C2=C(C)OCCS2)c(Cl)cc1C(=O)NCCN(C)C	.	-52.4	.	.	.
O=C1c2ccsc2SCCN1Cc1c(Cl)cccc1Cl	.	-61	.	.	.
CCOC(=O)c1cc(S(=O)(=O)NCC2CCN(Cc3cccc(C)c3)CC2)cn1C	.	.	.	.	.
Cc1cc2c(s1)c1cnn(Cc3ccccc3)c(=O)c1n2C	.	/	.	.	/
O=C(CN1CCN(S(=O)(=O)N2CCCCC2)CC1)Nc1ccc(Br)cc1	.	.	.	.	.
C/C(=N\NC(=O)C1CC1c1ccccc1)c1cccc([N+](=O)[O-])c1 (stereo unspecified)	.	.	.	.	.
CCOC(=O)c1nc(NCc2ccc(Cl)cc2)c2c(C)noc2n1	.	/	.	-49	.
Cc1ccc2nc(N=C(N)N)nc(C)c2c1	.	.	.	-52.3	.
Cc1ccc2nc(-c3ccc(F)cc3)nc(SCC(=O)NCC3CCCO3)c2c1 (stereo unspecified)	.	.	.	.	.
O=C(Nc1cccc(Br)c1)c1ccc(OC2CSC2)cc1	.	/	.	-36	/
Cc1ccc(CCNC(=O)CS(=O)Cc2nc(-c3ccccc3C)oc2C)cc1 (stereo unspecified)	.	/	.	.	.
Cc1cccc(C)c1NC(=O)c1nc(S(=O)(=O)Cc2ccccc2)ncc1Cl	.	-64	.	.	.
CCOC(=O)c1scc(-c2ccccc2)c1S(=O)(=O)N1CCN(c2ccccc2OC)CC1	.	/	.	.	.
COc1ccc([C@H]2CC(=O)C=C(c3ccc(C)cc3)C2)cc1OC	.	.	.	.	.
CC1(c2ccccc2)NC(=O)N(CC(=O)NNC(=O)c2ccccc2)C1=O (stereo unspecified)	.	.	.	-43	.
SMILES	D1 PAM	D3 antag	D1 ag	D1 antag	DRD3 agonist
Oc1ccc(C23CCCC2C2(CCCC2)c2ccc(O)cc2O3)c(O)c1 (stereo unspecified)	/	.	152	.	.
CCOc1ccc(NC(=O)c2ccc(Br)o2)c([N+](=O)[O-])c1	.	.	.	-44.9	.
COc1ccc(C(=O)Nc2nc3n(n2)C(c2ccc(F)cc2)C=C(c2ccc(Cl)cc2)N3)cc1 (stereo unspecified)	.	/	.	.	.
Cc1cc(OCCN2CCCCCC2)ccc1[N+](=O)[O-]	.	-68	.	.	.
CCN1CCCC1CN(Cc1cc2ccc(C)cc2[nH]c1=O)C(=S)Nc1ccc(F)cc1 (stereo unspecified)	.	-82.4	.	.	.
COc1ccc2c3c(cccc13)C(=O)CC2	.	.	52	.	.
N#C/C(=C/c1ccc(-c2ccc(Br)cc2)o1)C(=O)NC1CCCCC1	.	.	.	.	.
O=C(O)COc1nn(Cc2ccccc2)c2ccccc12	/	/	/	/	.
COc1ccc(C(c2c(O)cc(C)n(Cc3ccco3)c2=O)N2CCCCC2)cc1OC (stereo unspecified)	.	/	.	.	.
NC1=NC[C@H](Cc2ccccc2)N1CCCCC1CCCCC1	.	.	.	.	.
CCC[N+]1(CC#CC(O)(c2ccccc2)C2CCCCC2)CCCCC1 (stereo unspecified)	.	-54	.	.	.
COc1ccc(NC(=O)CN2CCN(C(=O)C3CCCO3)CC2)c(OC)c1 (stereo unspecified)	.	.	50	.	.
Cc1ccc(O)c(C=Nc2cc(C)ccc2O)c1	.	.	.	-35	.
C=CCc1ccccc1OCCNCCCOC	.	-102	.	-46	.
COc1ccc(OC)c(CC(=O)Nc2ccc3c(c2)c(=O)n(C)n3Cc2cccc(C(F)(F)F)c2)c1	/	-52	/	/	.
CCCN1C(=O)/C(=C2/C=Cc3ccccc3N2CC)SC1=S	.	.	.	.	.
COc1ccc(/C=C2/CCC(CN3CCOCC3)C2=O)cc1 (stereo unspecified)	/	-66.9	/	/	.
O=C(NCCCN1CCN(c2ccccc2)CC1)C1CCCN(c2ncnc3c2nc2n3CCCCC2)C1 (stereo unspecified)	.	-67	.	-30	.
CN1CCN(CCCNC(=O)c2ccc(/C=C3\Sc4ccccc4N(Cc4ccccc4F)C3=O)cc2)CC1	.	.	.	-30	.
N#CC1(NC(=O)COC(=O)c2cc(O)c3ccccc3c2O)CCCCC1	.	.	.	-40	.
CC1=C([N+](=O)[O-])C(c2cccc(Br)c2)C2=C(N1)c1ccccc1C2=O (stereo unspecified)	.	-94	.	.	.
OC(CNCCc1ccc(C(F)(F)F)cc1)COC(c1ccccc1)c1ccccc1 (stereo unspecified)	52.0	.	100.6	.	.
O=C(CS(=O)(=O)c1cccc2nsnc12)NCc1ccc(Cl)cc1	.	/	.	.	.
O=C(CN1C(=O)CCSc2ccccc21)Nc1ccc(C(F)(F)F)cc1	.	/	.	.	.
CCCCCn1c(CCCNC(=O)c2ccc(Cl)cc2)nc2ccccc21	.	/	.	.	.
Cc1ccc(-n2ncc3c(N(C)Cc4ccccc4)ncnc32)cc1	.	/	.	.	.
CCn1cnc2c(Nc3ccc(Cc4cccnc4)cc3)nc(C#N)nc21	.	/	.	.	/
